Laboratory results from PubChem BioAssay (Tox21).
Values joined by “and” are separate entries in the source; they are usually repeats but may differ in a detail not shown here. Equal values may be shown once. Records with an inconclusive call do not appear. Some structures have more than one record in an assay (separate samples or runs), and their calls can disagree. Active and inactive are the calls of the source. Unless noted, calls follow the shape of the dose curve; as a rule, active = well fitted curve in the direction sought with a large enough effect in the repeat runs; inconclusive = weak or mixed curves; inactive = no such curve, though single readings can be large; an effect the other way counts as inactive or inconclusive.

Tests used:
[1] = qHTS assay for small molecule agonists of the p53 signaling pathway (AID 651631; calls by dose curve; also: nearly all actives have a fitted effect of over 15% in size; also: potency is read from the fitted curve at half-maximal effect)
Summary of the method: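 p53RE-bla HCT-116 cells; compounds 16 h, 37 °C; LiveBLAzer B/G FRET substrate 2 h RT; fluorescence intensity read-out, qHTS format.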

[2] = qHTS assay for small molecules that induce genotoxicity in human embryonic kidney cells expressing luciferase-tagged ATAD5 (AID 651632); also: nearly all actives have a fitted effect of over 15% in size; also: potency is read from the fitted curve at half-maximal effect
Summary of the method: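 Luminescent reporter readout, HEK293T ATAD5-luc line: 16 hr drug exposure (37C, 5% CO2) followed by Amplite, 30 min RT.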

[3] = qHTS assay for small molecule agonists of the p53 signaling pathway - cell viability (AID 651633; calls by dose curve; also: nearly all actives have a fitted effect of over 30% in size; also: potency is read from the fitted curve at half-maximal effect)
Summary of the method: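 Viability counter-read: CellTiter-Glo luminescence (30 min, room temperature) in the same p53RE-bla plates. These plates had been exposed to compounds for 16 h at 37 C.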

[4] = qHTS assay for small molecule disruptors of the mitochondrial membrane potential (AID 720635); also: potency is read from the fitted curve at half-maximal effect
Summary of the method: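 Mitochondrial membrane potential tracked with Mito-MPS dye, red aggregates (ex 540/em 590 nm) against green monomers (ex 490/em 535 nm). Compound treatment 1 hr at 37C, dye 30 min in HepG2.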

[5] = qHTS assay to test for compound auto fluorescence at 590 nm (red) in HepG2 cells (AID 720674)
Summary of the method: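 1 hr compound incubation on HepG2 cells, 37 C, 5% CO2; plate read ex 540 nm / em 590 nm; intensities reported as Rose Bengal sodium equivalents.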

[6] = qHTS assay to test for compound auto fluorescence at 535 nm (green) in HepG2 cells (AID 720675)
[7] = qHTS assay for small molecules that induce genotoxicity in human embryonic kidney cells expressing luciferase-tagged ATAD5 - cell viability (AID 651634; calls by dose curve; also: nearly all actives have a fitted effect of over 25% in size; also: potency is read from the fitted curve at half-maximal effect)
Summary of the method: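 Viability read: CellTiter-Fluor fluorescence, 30 min at 37C. Cells: HEK293T, luciferase-tagged ATAD5. Exposure: 15.5 hr, 37C, 5% CO2, compound or DMSO vehicle.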

[8] = qHTS assay to test for compound auto fluorescence at 590 nm (red) in HEK293 cells (AID 720679)
Summary of the method: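 Intensity at 540nm excitation and 590nm emission is reported as Rose Bengal sodium-equivalent autofluorescence. Measurements followed overnight exposure (37C, 5% CO2) of HEK293 cells, 2,000 per well, to 23 nL compound.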

[9] = qHTS assay to test for compound auto fluorescence at 460 nm (blue) in HEK293 cells (AID 720678)
Summary of the method: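 HEK293, 2,000 cells/well, 10% dialyzed FBS; attach 4-5 hr 37C; pin compound or DMSO; o/n 37C/5% CO2; fluorescence 405/460 nm; triamterene-equivalent units.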

[10] = qHTS assay for small molecule disruptors of the mitochondrial membrane potential - cell viability (AID 720634; calls by dose curve; also: nearly all actives have a fitted effect of over 20% in size; also: potency is read from the fitted curve at half-maximal effect)
Summary of the method: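 HepG2, 1 hr compound, 37 C. ATP luminescence via CellTiter-Glo, 30 min RT, same well as m-MPI.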
% is scaled to controls: 0 for no effect and ±100 for the full control effect.

Cc1cc(Cc2cc(C)cc(C(C)(C)C)c2O)c(O)c(C(C)(C)C)c1
inactive: Potency [2] | outcome [5] | Potency [6]
active: Potency [1] 30.6 µM | Potency [3] 13.8 µM and 17.2 µM | Potency [4] 1.23 µM and 1.09 µM

Nc1nc2ccccc2[nH]1
inactive: Potency [1] | Potency [2] | Potency [3] | Potency [7] | Potency [4] | outcome [5] | Potency [6] | outcome [8]

O=C(OCc1ccccc1)c1ccc(O)cc1
active: Potency [4] 13.3 µM and 15.4 µM
inactive: Potency [1] | Potency [3] | Potency [7] | outcome [5] | Potency [6] | Potency [9] | outcome [8]

CC1COc2c(N3CCN(C)CC3)c(F)cc3c(=O)c(C(=O)O)cn1c23 (centres undefined)
inactive: Potency [1] | Potency [2] | Potency [3] | Potency [6] | Potency [9]

C=C(C)C(=O)O
inactive: Potency [1] | Potency [2] | Potency [3] | outcome [5] | Potency [6] | outcome [8]

CC[C@]1(O)C[C@@H]2CN(CCc3c([nH]c4ccccc34)[C@@](C(=O)OC)(c3cc4c(cc3OC)N(C)[C@H]3[C@@](O)(C(=O)OC)[C@H](OC(C)=O)[C@]5(CC)C=CCN6CC[C@]43[C@@H]65)C2)C1
active: Potency [1] 0.0422 µM | Potency [2] 1.19 µM and 266 nM | Potency [7] 133 nM and 168 nM | Potency [4] 1.88 µM and 944 nM
inactive: Potency [10] | outcome [5] | Potency [6] | Potency [9] | outcome [8]

c1ccc2c(c1)CCCC2C1=NCCN1 (centres undefined)
inactive: Potency [2] | Potency [3] | Potency [7] | Potency [10] | outcome [5] | Potency [6] | outcome [8]

COc1ccc(Cc2cnc(N)nc2N)cc1OC
inactive: Potency [2] | Potency [3] | Potency [7] | Potency [10] | Potency [4] | outcome [5] | Potency [6] | Potency [9] | outcome [8]

N[C@@H]1CONC1=O
inactive: Potency [2] | Potency [3] | Potency [7] | Potency [4] | Potency [6] | Potency [9] | outcome [8]

CC(C)CCOCc1ccccc1
inactive: Potency [2] | Potency [3] | Potency [7] | outcome [5] | Potency [6] | Potency [9] | outcome [8]

O=C(Cl)c1cccc(C(=O)Cl)c1
inactive: Potency [2] | Potency [3] | Potency [7] | Potency [10] | Potency [4] | outcome [5] | Potency [6] | Potency [9] | outcome [8]

CCCCCCCCCCCCCCCCCl
inactive: Potency [2] | Potency [3] | Potency [7] | Potency [10] | fluorescence, % of fluorescein control [6] -0.021% [at 18.6 µM] | fluorescence, % of triamterene [9] 0.0135% [at 18.6 µM] | fluorescence, % of fluorescent control [8] 0.199% [at 18.6 µM]

CCOc1ccc2c(c1)C(C)=CC(C)(C)N2
inactive: Potency [2] | Potency [3] | Potency [7] | Potency [10] | Potency [4] | outcome [5] | Potency [6] | Potency [9] | outcome [8]

CCC(=O)/C=C/C1C(C)=CCCC1(C)C (centres undefined)
active: Potency [4] 27.3 µM
inactive: Potency [2] | Potency [3] | Potency [7] | Potency [10] | outcome [5] | Potency [6] | Potency [9]

NC(=Nc1ccccc1)Nc1ccccc1
active: Potency [2] 15 µM | Potency [4] 3.35 µM and 15.4 µM
inactive: Potency [3] | Potency [7] | Potency [10] | outcome [5] | Potency [6] | Potency [9] | outcome [8]

c1cc(C(c2ccc(OCC3CO3)cc2)C(c2ccc(OCC3CO3)cc2)c2ccc(OCC3CO3)cc2)ccc1OCC1CO1 (centres undefined)
inactive: Potency [2] | Potency [3] | Potency [7] | Potency [10] | Potency [4] | outcome [5] | Potency [6] | Potency [9] | outcome [8]

CCC(C)(Oc1ccc(C2(c3ccc(OC(C)(CC)C(=O)O)cc3)CCCCC2)cc1)C(=O)O (centres undefined)
inactive: Potency [2] | Potency [3] | Potency [7] | Potency [10] | Potency [4] | outcome [5] | Potency [6]

C=CC(=O)OCCCCCCOC(=O)C=C
inactive: Potency [3] | Potency [4] | Potency [6] | Potency [9] | outcome [8]
active: Potency [1] 11 µM | Potency [7] 31 µM

COc1nc(C)nc(Cl)c1NC1=NCCN1
inactive: Potency [2] | Potency [3] | Potency [7] | Potency [10] | Potency [4] | fluorescence, % of fluorescein control [6] -0.17% [at 18.6 µM] | fluorescence, % of fluorescent control [8] -0.0076% [at 18.6 µM]

CN(C)c1ccc2nc3ccc(=[N+](C)C)cc-3sc2c1
inactive: Potency [2] | outcome [5] | Potency [6] | outcome [8]
active: Potency [3] 3.35 µM | Potency [7] 11.9 µM and 2.94 µM and 48.6 µM | Potency [10] 10.6 µM and 23.4 µM and 61.1 µM | Potency [4] 2.37 µM and 830 nM and 1.37 µM

CCCCN(CCO)CCCC
inactive: Potency [2] | Potency [3] | Potency [7] | Potency [10] | Potency [6] | Potency [9] | outcome [8]

O=Nc1ccc(Nc2ccccc2)cc1
active: Potency [1] 27.4 µM | Potency [4] 21.8 µM
inactive: outcome [5] | Potency [6] | Potency [9] | outcome [8]

CC(=O)CC(=O)Nc1ccc2[nH]c(=O)[nH]c2c1
inactive: Potency [2] | Potency [3] | Potency [7] | Potency [10] | Potency [4] | outcome [5] | Potency [6] | Potency [9]

CNCCC(Oc1ccc(C(F)(F)F)cc1)c1ccccc1 (centres undefined)
active: Potency [1] 53.8 µM | Potency [3] 60.3 µM
inactive: Potency [7] | outcome [5] | Potency [6] | Potency [9] | outcome [8]

CCC(C)(C)C(=O)O[C@H]1C[C@@H](C)C=C2C=C[C@H](C)[C@H](CC[C@@H]3C[C@@H](O)CC(=O)O3)[C@H]21
inactive: Potency [2] | Potency [7] | outcome [5] | Potency [6] | Potency [9]
inactive and 61.1 µM (active): Potency [3]

BrC1CCC(Br)C(Br)CCC(Br)C(Br)CCC1Br (centres undefined)
active: Potency [3] 15.3 µM and 25.9 µM | Potency [4] 3.84 µM and 9.19 µM
inactive: Potency [2] | Potency [7] | Potency [10] | outcome [5] | Potency [6] | outcome [8]
